# Assay outcomes: PubChem, Broad Institute
# The list is not random: actives were taken first. Their share in the collection is about 2.1%.
# NFkB SMM: binds human NF-kappa-B p105 on microarray. P19838. 1.3% of 17,000 active. calls only. AID 624139. Small molecule microarray, anti-His fluorescence binding;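 active = spot fluorescence over background significantly raised, with a chance value under 7% in all four replicate spots of the compound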;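 note: probe protein is his-tagged human p50 processed subunit at 1 µg/ml; raw spot fluorescence signals with no normalization applied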
# STAT3 binder: STAT3 (human) binding; Small molecule microarray, His-STAT3 binding, anti-His fluorescence; 0.2% of 17,000 active; P40763; calls only;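 active = compounds whose four printed spots each show fluorescence over background unusually high for their array block, chance value under 7%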
# Myc binder: c-Myc (human) binding; P01106; small molecule microarray, His-c-Myc binding, anti-His fluorescence; calls only; 1.5% of 17,000 active; AID 624141;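 active = spot fluorescence over background with P-value below 7% in all four replicate spots, showing protein binding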;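 note: score is binary with 100 for all four spots passing and 0 otherwise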
# Target sequence (P01106 whole entry, looked up): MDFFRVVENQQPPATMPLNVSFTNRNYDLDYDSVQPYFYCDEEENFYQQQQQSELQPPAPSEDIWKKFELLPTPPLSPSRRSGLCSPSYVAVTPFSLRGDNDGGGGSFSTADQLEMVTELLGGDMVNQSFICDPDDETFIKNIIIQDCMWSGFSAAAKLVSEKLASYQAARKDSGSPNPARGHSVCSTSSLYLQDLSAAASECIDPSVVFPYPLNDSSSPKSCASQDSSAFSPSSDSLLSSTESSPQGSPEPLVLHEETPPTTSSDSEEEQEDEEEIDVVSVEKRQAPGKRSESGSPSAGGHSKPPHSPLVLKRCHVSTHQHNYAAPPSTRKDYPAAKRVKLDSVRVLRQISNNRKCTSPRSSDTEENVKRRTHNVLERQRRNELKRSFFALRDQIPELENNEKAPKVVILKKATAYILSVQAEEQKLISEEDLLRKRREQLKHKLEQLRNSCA
# mut p53 SMM: binds human mutant p53 on microarray. calls only. 0.4% of 17,000 active. small molecule microarray binding, anti-GST fluorescence;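 active = compounds whose four printed spots each glow above background more than chance allows, each with a p-value under 7%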
# Starred values were filed as active, the others as inactive; i = inactive; + = active, no number.
SMILES,NFkB SMM,STAT3 binder,Myc binder,mut p53 SMM
C=CCOC(=O)[C@H]1[C@@H]2C(=O)O[C@@H](c3ccccc3)[C@@H](c3ccccc3)N2[C@@H](c2ccc(OCCOC(=O)[C@@H]3C[C@@H]4C(=O)N5CCC[C@H]5C(=O)N4[C@@H]3c3ccc(O)cc3)cc2)[C@]12C(=O)Nc1ccc(I)cc12,i,i,i,i
CC1(C)CC(=O)C2=C(C1)Nc1ccccc1N(C(=O)Cc1ccccc1)C2c1ccc(-c2ccccc2[N+](=O)[O-])o1 (configuration not stated),i,i,i,i
CCOC(=O)C1CCCCN1Cc1cc(OC)ccc1OC (configuration not stated),+,i,+,i
O=C1O[C@H](c2ccccc2)[C@H](c2ccccc2)N2[C@H]1[C@@H](C(=O)N1CCCCCCC1)[C@]1(C(=O)Nc3ccc(C#CC4(O)CCCCCC4)cc31)[C@H]2c1ccccc1OCCO,i,i,i,+
CC(C)NC(=O)Nc1ccc2c(c1)C(=O)N([C@@H](C)CO)C[C@H](C)[C@@H](CN(C)S(=O)(=O)c1ccccc1)OCCCC[C@@H](C)O2,+,i,+,i
COC(=O)C1=COC(OC2OC(CO)C(O)C(O)C2O)C2C1C(O)CC2(C)OC(C)=O (configuration not stated),i,i,i,i
C[C@H](CO)N1C[C@H](C)[C@@H](CN(C)C(=O)Nc2cccc3ccccc23)OCCCC[C@H](C)Oc2ccc(NC(=O)c3ccncc3)cc2C1=O,+,i,+,i
CCCN(CCC)CC1CCCCN1CCNC(=O)N1c2ccccc2C(=O)Nc2cccnc21 (configuration not stated),i,i,i,+
CC(=O)c1cccc(NC(=O)CN2C(=O)c3ccccc3S2(=O)=O)c1,i,i,i,i
Cn1c2ccccc2c2nnc(SCC(=O)c3ccc(Cl)cc3)nc21,i,i,+,i
C/C=C/C/C=C/CCC(=O)[C@H]1O[C@H]1C(N)=O,+,i,i,i
CC(=O)C(Sc1cc(C)nc(N)n1)C(=O)Nc1ccccc1 (configuration not stated),i,i,i,i
Cc1c(C(=O)N(C)C2CCCCC2)sc2nc3ccc(N)cc3n12,i,i,+,i
C=CC[C@]1(C(=O)NCCCOC)COC(c2ccc(OCCCO)cc2)=N1,+,i,+,i
C[C@@H]1CN([C@@H](C)CO)C(=O)c2cc(N(C)C)ccc2O[C@@H](C)CCCCO[C@H]1CN(C)C(=O)Nc1cccc2ccccc12,i,i,+,i
C[C@@H]1CCCCO[C@@H](CN(C)C(=O)Nc2ccc(C(F)(F)F)cc2)[C@H](C)CN([C@H](C)CO)C(=O)c2cc(NS(C)(=O)=O)ccc2O1,i,i,i,i
NC(=O)CN(c1cc(Cl)ccc1Cl)S(=O)(=O)c1ccccc1,i,i,i,i
COc1ccc(Cl)cc1NC(=S)NCCCN1CCCC1=O,i,i,+,i
O=C1C(=O)C(C2CCC(c3ccc(Cl)cc3)CC2)C(=O)c2ccccc21 (configuration not stated),i,i,i,i
O=C(Cn1nnc2ccccc21)OCc1ccccc1Cl,i,i,i,i
CC12C=CC(=O)C=C1CCC1C2=CCC2(C)C1CC[C@@H]2C(=O)CN1CCN(c2cc(N3CCCC3)nc(N3CCCC3)n2)CC1 (some centres not stated),i,i,+,i
C[C@H](CO)N1C[C@H](C)[C@H](CN(C)C(=O)Nc2ccc(C(F)(F)F)cc2)OCCCC[C@H](C)Oc2ccc(NC(=O)Nc3ccc(F)cc3)cc2C1=O,+,i,i,i
C[C@@H]1CCCCO[C@@H](CN(C)S(=O)(=O)c2ccccc2)[C@H](C)CN([C@H](C)CO)C(=O)c2cc(N(C)C)ccc2O1,i,i,i,i
